Measured values taken from the supplement of paper PMC6805474.

How the values were obtained:
[1] = test system: Schistosoma mansoni schistosomula (NMRI); test: phenotypic severity score (0-4); higher = more antischistosomal effect, active = 2 or more; settings: 10 µM
[2] = test system: Schistosoma mansoni schistosomula (Liberian); test: drug effect (1 - score/DMSO control score) (fraction); higher = more antischistosomal effect, active = 0.5 or more; extreme values may be limits of the assay; settings: 10 µM
Summary of the method: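 Drug effect was calculated by comparing the mean score of the test wells with the mean score of the DMSO wells, and any negative value was set to zero. Duplicate wells of 50 Liberian-strain S. mansoni schistosomula, mechanically transformed from cercariae and pre-incubated at least 12 h, received 10 µM compound in Medium 199 with 5% FCS at 37 °C, 5% CO2, with 0.1% DMSO in the comparison wells. Visual scoring at 10× took place at 24, 48 and 72 h on a quarter-point scale from 3 (normal) to 0 (dead), and a plate counted only if its DMSO wells averaged at least 2.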

[3] = test system: Schistosoma mansoni schistosomula (LE); test: XTT viability relative to DMSO control; higher = more viable (less active); settings: 72 h; 10 µM
Protocol: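 XTT/PMS was then added for a further 24 h (72 h total) and A450 was read. % viability = (sample - heat-killed control)/(DMSO control - heat-killed control) x 100, from duplicate wells in two independent experiments.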
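For phenotypic severity score (0-4) in this document: visual microscopic scoring of shape, motility and density changes versus 0.5% DMSO solvent controls, one point per descriptor, degeneracy or death scored 4, mean of duplicate wells.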

O[C@@H](c1cc(C(F)(F)F)nc2c(C(F)(F)F)cccc12)[C@H]1CCCCN1
active: phenotypic severity score ([1]; 24 h) 4 | phenotypic severity score ([1]; 48 h) 4 | phenotypic severity score ([1]; 72 h) 4 | drug effect ([2]; 24 h) 0.955 | drug effect ([2]; 48 h) 1 | drug effect ([2]; 72 h) 1

Cc1cccc(NC(=O)c2cc(S(=O)(=O)N(C)c3ccc(F)cc3)ccc2Cl)n1
inactive: phenotypic severity score ([1]; 24 h) 0 | phenotypic severity score ([1]; 48 h) 0 | phenotypic severity score ([1]; 72 h) 0 | drug effect ([2]; 24 h) 0.05 | drug effect ([2]; 48 h) 0.135 | drug effect ([2]; 72 h) 0.222

N#CCN(CCCCN1CCN(c2ccc(F)cc2)CC1)C(=O)OCc1ccccc1
inactive: phenotypic severity score ([1]; 24 h) 0 | phenotypic severity score ([1]; 48 h) 0 | phenotypic severity score ([1]; 72 h) 0 | drug effect ([2]; 24 h) 0.0811 | drug effect ([2]; 48 h) 0.111 | drug effect ([2]; 72 h) 0.125

COc1ccccc1OCCCCn1c(C2CC2)nc2ccccc21
inactive: phenotypic severity score ([1]; 24 h) 0 | phenotypic severity score ([1]; 48 h) 0 | phenotypic severity score ([1]; 72 h) 0 | drug effect ([2]; 24 h) 0.136 | drug effect ([2]; 48 h) 0.2 | drug effect ([2]; 72 h) 0.182

Brc1cncc(-c2cc(NCCCn3ccnc3)nc(-c3ccccc3)n2)c1
inactive: phenotypic severity score ([1]; 24 h) 1 | drug effect ([2]; 24 h) 0.273
active: phenotypic severity score ([1]; 48 h) 4 | phenotypic severity score ([1]; 72 h) 4 | drug effect ([2]; 48 h) 0.65 | drug effect ([2]; 72 h) 0.673

COc1cncc(-c2cncc(N3CCN(c4ccncc4)CC3)n2)c1
inactive: phenotypic severity score ([1]; 24 h) 1 | phenotypic severity score ([1]; 48 h) 0 | phenotypic severity score ([1]; 72 h) 0 | drug effect ([2]; 24 h) 0.351 | drug effect ([2]; 48 h) 0.389
active: drug effect ([2]; 72 h) 0.688

c1ccc(-c2cc(N3CCCCC3)c3ccccc3n2)nc1
inactive: phenotypic severity score ([1]; 24 h) 1 | phenotypic severity score ([1]; 48 h) 0 | phenotypic severity score ([1]; 72 h) 1 | drug effect ([2]; 24 h) 0.15 | drug effect ([2]; 48 h) 0.243 | drug effect ([2]; 72 h) 0.389

CC(C)(C)OC(=O)N1CCN(c2cc(-c3ccc(Oc4ccccc4)cc3)n[nH]2)CC1
inactive: phenotypic severity score ([1]; 24 h) 0 | phenotypic severity score ([1]; 48 h) 0 | phenotypic severity score ([1]; 72 h) 0 | drug effect ([2]; 24 h) 0.0526 | drug effect ([2]; 48 h) 0.167 | drug effect ([2]; 72 h) 0.25

CC(C(=O)Nc1ccc2oc(-c3ccncc3)nc2c1)c1ccccc1 (centres undefined)
inactive: phenotypic severity score ([1]; 24 h) 1 | phenotypic severity score ([1]; 48 h) 0 | phenotypic severity score ([1]; 72 h) 0 | drug effect ([2]; 24 h) 0.182 | drug effect ([2]; 48 h) 0.35 | drug effect ([2]; 72 h) 0.345

c1csc(-c2cnc3sc(NCC4CCOCC4)nn23)c1
inactive: phenotypic severity score ([1]; 24 h) 0 | phenotypic severity score ([1]; 48 h) 0 | phenotypic severity score ([1]; 72 h) 0 | drug effect ([2]; 24 h) 0.182 | drug effect ([2]; 72 h) 0.345
active: drug effect ([2]; 48 h) 0.55

O=C(Nc1cnc2ccccc2c1)c1cccc(-n2cnnn2)c1
inactive: phenotypic severity score ([1]; 24 h) 0 | phenotypic severity score ([1]; 48 h) 0 | phenotypic severity score ([1]; 72 h) 0 | drug effect ([2]; 24 h) < 0 | drug effect ([2]; 48 h) < 0 | drug effect ([2]; 72 h) 0.0303

Cn1ncc2c(N3CCOCC3)nc(NCCc3c[nH]c4ccccc34)nc21
inactive: drug effect ([2]; 24 h) 0.45
active: phenotypic severity score ([1]; 24 h) 4 | phenotypic severity score ([1]; 48 h) 4 | phenotypic severity score ([1]; 72 h) 4 | drug effect ([2]; 48 h) 0.676 | drug effect ([2]; 72 h) 0.944

CCOc1ccc(OCC(=O)Nc2cc(C)cc(C)c2)cc1
inactive: phenotypic severity score ([1]; 24 h) 0 | phenotypic severity score ([1]; 48 h) 0 | phenotypic severity score ([1]; 72 h) 0 | drug effect ([2]; 24 h) 0.0909 | drug effect ([2]; 48 h) 0.05 | drug effect ([2]; 72 h) 0.158

Cc1ccc2nc(C)c(-c3ccn(Cc4ccccc4)n3)n2c1
active: phenotypic severity score ([1]; 24 h) 3 | phenotypic severity score ([1]; 48 h) 4 | phenotypic severity score ([1]; 72 h) 4
inactive: drug effect ([2]; 24 h) < 0 | drug effect ([2]; 48 h) < 0 | drug effect ([2]; 72 h) 0.111

COc1cc(C2=NCCN2)ccc1-c1cn(-c2cccc(C3=NCCN3)c2)nn1
inactive: phenotypic severity score ([1]; 24 h) 1 | phenotypic severity score ([1]; 48 h) 0 | phenotypic severity score ([1]; 72 h) 0 | drug effect ([2]; 24 h) 0.25 | drug effect ([2]; 48 h) 0.297 | drug effect ([2]; 72 h) 0.394

O=C(NC1CCCCC1)N1CCN(Cc2ccc3c(c2)OCO3)CC1
inactive: phenotypic severity score ([1]; 24 h) 0 | phenotypic severity score ([1]; 48 h) 0 | phenotypic severity score ([1]; 72 h) 0 | drug effect ([2]; 24 h) 0.0455 | drug effect ([2]; 48 h) 0.2 | drug effect ([2]; 72 h) 0.127

C[C@H](c1ccc2c(c1)CCCC2)N(C)c1ncc2c(N)nc(N)nc2n1
inactive: phenotypic severity score ([1]; 24 h) 0 | phenotypic severity score ([1]; 48 h) 0 | phenotypic severity score ([1]; 72 h) 0 | drug effect ([2]; 24 h) 0.2 | drug effect ([2]; 48 h) 0.278 | drug effect ([2]; 72 h) 0.438

O=C(NCc1ccco1)N1CCN(Cc2ccc(Cl)s2)CC1
inactive: phenotypic severity score ([1]; 24 h) 0 | phenotypic severity score ([1]; 48 h) 0 | phenotypic severity score ([1]; 72 h) 0 | drug effect ([2]; 24 h) 0.136 | drug effect ([2]; 48 h) 0.3 | drug effect ([2]; 72 h) 0.345

CC(C)C(NC(=O)Cc1cccc2ccccc12)C(=O)Nc1cccc(C#N)c1 (centres undefined)
inactive: phenotypic severity score ([1]; 24 h) 0 | phenotypic severity score ([1]; 48 h) 0 | phenotypic severity score ([1]; 72 h) 0 | drug effect ([2]; 24 h) 0.15 | drug effect ([2]; 48 h) 0.222 | drug effect ([2]; 72 h) 0.333

Cn1c(=O)c2c(S(C)(=O)=O)snc2n(C)c1=O
active: phenotypic severity score ([1]; 24 h) 4 | phenotypic severity score ([1]; 48 h) 4 | phenotypic severity score ([1]; 72 h) 4 | drug effect ([2]; 24 h) 1 | drug effect ([2]; 48 h) 1 | drug effect ([2]; 72 h) 1

O=C(NCCc1c[nH]c2ccccc12)c1cc2ccccc2oc1=O
inactive: phenotypic severity score ([1]; 24 h) 1 | phenotypic severity score ([1]; 48 h) 0 | phenotypic severity score ([1]; 72 h) 0 | drug effect ([2]; 24 h) 0.182 | drug effect ([2]; 48 h) 0.4 | drug effect ([2]; 72 h) 0.455

O=C(Nc1nnc(-c2ccc(Cl)cc2)o1)c1cccc(C(F)(F)F)c1
inactive: phenotypic severity score ([1]; 24 h) 0 | drug effect ([2]; 24 h) 0.0909 | drug effect ([2]; 48 h) 0.25
active: phenotypic severity score ([1]; 48 h) 4 | phenotypic severity score ([1]; 72 h) 4 | drug effect ([2]; 72 h) 0.945

CCOC(=O)NC(=O)c1ccsc1NC(=O)c1nc2ccccc2s1
inactive: phenotypic severity score ([1]; 24 h) 0 | phenotypic severity score ([1]; 48 h) 0 | phenotypic severity score ([1]; 72 h) 0 | drug effect ([2]; 24 h) 0.0909 | drug effect ([2]; 48 h) 0.2 | drug effect ([2]; 72 h) 0.182

CN(C(=O)c1cc2c(-c3cncnc3)cccc2[nH]1)c1ccccc1
inactive: phenotypic severity score ([1]; 24 h) 0 | phenotypic severity score ([1]; 48 h) 0 | phenotypic severity score ([1]; 72 h) 0 | drug effect ([2]; 24 h) 0.189 | drug effect ([2]; 48 h) 0.278 | drug effect ([2]; 72 h) 0.375

Cc1ccc(S(=O)(=O)N2CCN(C(=O)c3cc(-c4ccccc4)[nH]n3)CC2)cc1
active: phenotypic severity score ([1]; 24 h) 2 | phenotypic severity score ([1]; 48 h) 2 | drug effect ([2]; 48 h) 0.75 | drug effect ([2]; 72 h) 0.836
inactive: phenotypic severity score ([1]; 72 h) 1 | drug effect ([2]; 24 h) 0.455

Cc1cc(Cl)c(S(=O)(=O)N2CCCC2)cc1OCC(=O)NC1CCCCC1
inactive: phenotypic severity score ([1]; 24 h) 0 | phenotypic severity score ([1]; 48 h) 0 | phenotypic severity score ([1]; 72 h) 0 | drug effect ([2]; 24 h) 0.1 | drug effect ([2]; 48 h) 0.189 | drug effect ([2]; 72 h) 0.212
111%: XTT viability [3]

O=C(c1ccc(F)cc1)N(CCNc1ccccc1)c1ccccc1
inactive: phenotypic severity score ([1]; 24 h) 1 | phenotypic severity score ([1]; 48 h) 0 | phenotypic severity score ([1]; 72 h) 1 | drug effect ([2]; 24 h) 0.135 | drug effect ([2]; 48 h) 0.167 | drug effect ([2]; 72 h) 0.25
126%: XTT viability [3]

CCn1ncc2c(NC3CCOCC3)c(CNC(=O)c3ccnn3C)c(C)nc21
inactive: phenotypic severity score ([1]; 24 h) 0 | phenotypic severity score ([1]; 48 h) 0 | phenotypic severity score ([1]; 72 h) 0 | drug effect ([2]; 24 h) 0.05 | drug effect ([2]; 48 h) 0.0811 | drug effect ([2]; 72 h) 0.0303

FC(F)(F)c1cnc(Sc2nnc(-c3ccncc3)o2)c(Cl)c1
active: phenotypic severity score ([1]; 72 h) 2 | drug effect ([2]; 48 h) 0.778 | drug effect ([2]; 72 h) 0.938
inactive: phenotypic severity score ([1]; 24 h) 0 | phenotypic severity score ([1]; 48 h) 1 | drug effect ([2]; 24 h) 0.459
74%: XTT viability [3]

Clc1cccc(C(c2ccc(CN3CCNCC3)cc2)n2ccnc2)c1 (centres undefined)
76.1%: XTT viability [3]
active: phenotypic severity score ([1]; 72 h) 4 | drug effect ([2]; 48 h) 0.667 | drug effect ([2]; 72 h) 0.875
inactive: phenotypic severity score ([1]; 24 h) 1 | phenotypic severity score ([1]; 48 h) 1 | drug effect ([2]; 24 h) 0.405
